This passage reports inhibition results from PubChem BioAssay AID1949 (Southern Research Institute, 2009).

Among all 100,000 compounds or so, about 1,600 (1.6%) were called active. About 3% were inconclusive and are not listed. A selection follows. Values without a mark were called inactive. No rule for the calls is given here.

A short description of the test: Confirmatory growth inhibition assay against Mycobacterium tuberculosis H37Rv, potency (AID 1949).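 As to inhibition: bacteria grown 7 days with compound before Alamar blue readout; 0% = untreated bacteria wells and 100% = bacteria with saturating antibiotic.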 Conditions: M. tuberculosis H37Rv growth inhibition; hits give high values, concentration not given here.
On to `CCOc1ccc(N2C(=O)CC(NCCNC(=O)c3ccc(Cl)cc3)C2=O)cc1` (configuration not stated), for which the inhibition is 2.16%.
For `Cc1cc(C(=O)NC2CCCc3ccccc32)no1` (configuration not stated) the value was “inactive”; for `COc1ccc(NC(=O)CSc2nnnn2-c2ccccc2Cl)c(OC)c1`, “inactive”; for `Cc1sc2ncnc(SCC(=O)NCC3CCCO3)c2c1-c1ccc(Cl)cc1` (configuration not stated), 2.71%.
On to `CS(=O)(=O)NC1c2cccc3cccc(c23)C1N1CCCCC1` (configuration not stated), for which the inhibition result is “inactive”.
For the compound `CC1CN(C(=O)C(C)Oc2ccc(Cl)cc2Cl)CC(C)O1` (configuration not stated), the inhibition result is “inactive”.
On to `Cc1ccc(-c2nn(C)c(=O)c3ccccc23)cc1CNC(=O)c1cccs1`, for which the inhibition entry was “inactive”.
As for `Cc1cc(Oc2coc3cc(OCC(=O)Nc4ccccc4)ccc3c2=O)cc(C)c1Cl`, the entry is “inactive”; as for `COc1cc(C(=O)Nc2ccccc2C(=O)NCCc2ccccc2)cc(OC)c1OC`, “inactive”; as for `Cn1nc([N+](=O)[O-])nc1Sc1nnc(-c2ccccc2)o1`, 49.7%.
As for `COc1ccc(-c2cc(C(=O)O)c3cc(Br)ccc3n2)c(OC)c1`, the entry is “inactive”; as for `CN1CCCC1c1cccnc1N` (configuration not stated), 1.61%.
Regarding `COc1ccc(NC(=S)N2CCN(c3ccc(F)cc3)CC2)c(OC)c1`, the inhibition result is “inactive”.
For `O=[N+]([O-])c1ccccc1S(=O)(=O)N1CCN(c2ncccn2)CC1` the value was “inactive”.
As to `Cc1ccc(-c2nnc(Nc3cccc(O)c3)c3ccccc23)cc1S(=O)(=O)NC(C)(C)CO`, the inhibition entry is “inactive”.
For `COC(=O)c1cccc(NC(=O)CCN2C(=O)c3ccccc3C2=O)c1` the value was “inactive”; for `O=C(c1cc2n(n1)C(C(F)(F)F)CC(c1ccccc1)N2)N1CCCc2ccccc21` (configuration not stated), “inactive”; for `Cc1ccc(Nc2nc(CSc3nnc(-c4ccccc4)o3)cs2)cc1`, “inactive”.
For `CCCN1CCN(CCCNC(=S)Nc2ccc(F)cc2)CC1` the value was “inactive”.
For `COc1ccc(C(=O)Nc2cccc(C(C)=O)c2)cc1I` the value was “inactive”; for `CC1(C)Cc2nc3sc4c(=O)n(CC(=O)c5ccccc5)cnc4c3cc2CO1`, 0.12%.
In the case of `CC1(C)NC(=O)N(CCCSc2ccc(Cl)cc2)C1=O`, the inhibition is 4.37%.
For `Cc1ccc(NC(=O)c2cccc(F)c2)cc1[N+](=O)[O-]` the value was “inactive”; for `CC1(C)Cc2nc(N3CCCC3)c(C#N)cc2CO1`, 1.56%.
As for `O=C(NC(=S)Nc1ccc2c(c1)Cc1ccccc1-2)c1ccc(Br)cc1`, the entry is “inactive”; as for `CC(=O)c1cccc(NC(=O)N2CCN(C(c3ccccc3)c3ccccc3)CC2)c1`, “inactive”; as for `COc1ccccc1NC(=O)c1c(NC(=O)c2ccccc2C)sc2c1CCCC2`, “inactive”.
In the case of `COc1ccc(Oc2ccc(NS(=O)(=O)c3ccc(NC(C)=O)cc3)cc2)cc1`, the inhibition was 0.37%.
As for `O=C(CNC(=O)C1CCCCC1)NNC(=O)c1ccc(Cl)cc1Cl`, the entry is “inactive”; as for `O=c1ccc2ccc(OCc3ccc(Br)cc3F)cc2o1`, “inactive”; as for `C=C1C2(C(=O)Nc3ccc(Br)cn3)CCC(C2)C1(C)C` (configuration not stated), 0.92%.
For `COc1ccc(S(=O)(=O)N(C)CC(=O)NC2CCCCC2)cc1C` the value was 2.13%; for `CCn1c(SCC(=O)Nc2cccc(F)c2C)nnc1-c1ccc(OC)cc1`, “inactive”; for `Cc1ccc(-c2cc(C(=O)NC3=NCCS3)c3cc(Br)ccc3n2)o1`, 3.59%.
For `Cc1cccc(-n2c(CCc3ccccc3)nnc2SCC(=O)Nc2c(C)cc(C)cc2C)c1` the value was 7.24%.
Take `O=[N+]([O-])c1ccc(NC(=S)NCCCn2ccnc2)cc1`: the inhibition result is “inactive”.
With `COc1ccc(C)cc1N(CC(=O)NCc1ccc(Cl)cc1Cl)S(C)(=O)=O`, the inhibition entry is “inactive”.
For `O=S(=O)(NCCSc1ccccn1)c1ccc(Br)cc1`, the inhibition is 5.4%.
For the compound `CCCCc1ccc(NC(=O)c2ccc3ccccc3c2)cc1`, the inhibition is 0.83%.
For `COc1ccc(N2CCN(c3nc(NCCc4ccc(OC)c(OC)c4)nc(N4CCOCC4)n3)CC2)cc1` the value was 40.6%; for `CCCCc1ccc(NC(=S)N2CCN(C(=O)c3ccco3)CC2)cc1`, “inactive”; for `O=C(c1cccs1)N1N=C(c2cccs2)CC1c1cccs1` (configuration not stated), “inactive”.
For `CCOc1ccc(C(=O)c2oc3ccccc3c2NC(=O)C2COc3ccccc3O2)cc1` (configuration not stated) the value was “inactive”; for `O=C(NCc1ccccn1)Nc1ccc2c(c1)OCO2`, “inactive”; for `Cc1onc(-c2ccccc2Cl)c1C(=O)Nc1nc2ccc(Cl)cc2s1`, “inactive”.
As for `COc1ccc2nc(NC(=O)CN3CCCCC3)sc2c1`, the figure is 3.2%.
Take `CCSc1nc(-c2cccs2)cc(-c2cccs2)c1C#N`: the inhibition was 5.48%.
As for `CCCC(C)c1nnc(NC(=O)CSCc2ccccc2)s1` (configuration not stated), the entry is “inactive”.
As for `CC(C)NCC(O)Cn1c2c(c3ccccc31)CCCC2=O` (configuration not stated), the entry is “inactive”; as for `CCN(CC)CCCNC(=S)Nc1ccc(Br)cc1`, 1.11%; as for `CS(=O)(=O)N(CC(=O)Nc1ccccc1C(=O)N1CCCC1)c1cccc(F)c1`, “inactive”.
As for `Cc1ccc(CN2CCC(N3CCN(c4ccccc4F)CC3)CC2)cc1`, the entry is “inactive”.
Consider `COc1ccc(S(=O)(=O)N(C(C)=O)c2ccc3oc4c(c3c2)CCCC4)cc1[N+](=O)[O-]`, for which the inhibition is 6.65%.
As for `O=C(CCCCC(=O)NC1=NCCS1)NC1=NCCS1`, the figure is 1.73%; as for `Cc1cc(Cl)ccc1OCC(=O)NCCCn1ccnc1`, “inactive”; as for `COc1ccc(OC)c(NC(=O)c2cccc(F)c2)c1`, “inactive”.
For `CCC(=O)Nc1nnc(SCC(=O)Nc2cccc(Cl)c2)s1` the value was “inactive”; for `CC1=CC(c2ccc(Cl)cc2)n2ncnc2N1` (configuration not stated), “inactive”; for `Cc1cc(C)c(NC(=O)COc2ccc(-c3ccccc3)cc2)c(C)c1`, 0.67%.
As to `CN1C(=O)C2C(C1=O)N1C(c3cccs3)C3C(=O)N(C)C(=O)C3N1C2c1cccs1` (configuration not stated), the inhibition result is “inactive”.
As for `Cc1nnc(SCC(=O)Nc2cccc(Cl)c2Cl)n1-c1ccc(F)cc1`, the figure is 32.3%; as for `Cc1cc(NC(=O)Cc2ccc(Br)cc2)no1`, “inactive”.
As for `O=C(CSc1nc2ccccc2[nH]1)Nc1ccc(Cl)cn1`, the entry is “inactive”; as for `Cc1c(NC(=O)CSc2nnnn2-c2ccc(O)cc2)c(=O)n(-c2ccccc2)n1C`, “inactive”.
For `Cc1ccc(CC(=O)Nc2ccc(S(=O)(=O)N3CCC(C)CC3)cc2)cc1` the value was “inactive”.
Regarding `COc1cc(S(=O)(=O)NC(c2ccccc2)c2ccccc2)ccc1Cl`, the inhibition entry is “inactive”.
As for `O=C(CSc1nnc(-c2ccncc2)n1-c1ccccc1)c1ccc(Cl)cc1`, the entry is “inactive”; as for `COc1ccc(CC(=O)NC(=S)N2CCOCC2)cc1`, 2.63%; as for `COc1ccc(Cl)cc1C(=O)Nc1cc(C(F)(F)F)ccc1N1CCOCC1`, “inactive”.
On to `C=CCc1cc(OC)ccc1OCCN1CCN(C)CC1`, for which the inhibition result is “inactive”.
For `O=C(c1csc2c1CCCC2)N1CCC2(CC1)OCCO2` the value was “inactive”.
As for `C=CCN(c1ccc(C(=O)Nc2ccccc2-c2ccccc2)cc1)S(C)(=O)=O`, the entry is “inactive”; as for `CCc1ccc(OC(C)c2nnc(SCC(=O)Nc3ccc(C)c(C)c3)n2CC)cc1` (configuration not stated), 1.06%; as for `COc1ccc(OC)c(C2C(C#N)=C(N)OC(c3ccccc3)=C2C#N)c1` (configuration not stated), “inactive”.
With `Cc1ccc(C(=O)CCC(=O)Nc2ccccc2C)cc1C`, the inhibition result was “inactive”.
As for `Cc1ccc(NC(=O)CSc2nnc(N)s2)cc1`, the entry is “inactive”.
For `COc1ccccc1CNC(=O)c1cc(OC)c(OC)cc1OC` the value was 2.59%; for `N#Cc1ccc(NC(=S)NCCN2CCOCC2)cc1`, “inactive”; for `CC(C(=O)Nc1cccc(C(F)(F)F)c1)N(c1ccc(Oc2ccccc2)cc1)S(C)(=O)=O` (configuration not stated), 12.4%.
For `O=C(C1CCN(C(=S)NC2CC2)CC1)N1CCCCCC1`, the inhibition entry is “inactive”.
As for `Cc1ccc(C(C)C)c(OCC(=O)NNC(=S)NCCc2ccccc2)c1`, the entry is “inactive”.
For `COc1ccc(CNC(=O)C2CCCN2CCc2ccccc2)cc1OC` (configuration not stated) the value was 4.85%.
For `CCOC(=O)c1ccc(NC(=S)NNc2nc(C)cc(C)n2)cc1` the value was “inactive”.
With `CCOC(=O)C1=C(C)N=c2s/c(=C\c3c4ccccc4cc4ccccc34)c(=O)n2C1c1ccccc1Cl` (configuration not stated), the inhibition result was “inactive”.
As for `Cc1cc(C)cc(C(=O)Nc2ccc(CN3CCOCC3)cc2)c1`, the entry is “inactive”; as for `CC(C)(C)C1(c2ccccc2)NC(=O)NC1=O` (configuration not stated), 0.0333%; as for `CCN(CC)CC(=O)Nc1ccccc1OC`, “inactive”.
Regarding `OCCNCCOc1ccc2ccccc2c1Br`, the inhibition result was “inactive”.
As for `N#C/C(=C\C=C\c1ccccc1Cl)c1nc2ccccc2[nH]1`, the entry is “inactive”; as for `C=CCn1c(SCC#CCO)nc2ccccc2c1=O`, “inactive”; as for `COc1ccccc1CCNC(=O)c1ccc(COCC(F)(F)C(F)F)cc1`, “inactive”.
As for `CCCCOc1cccc(C(=O)NC(=S)Nc2cccnc2)c1`, the entry is “inactive”; as for `Cc1ccc(SCC(=O)Nc2ccc(S(=O)(=O)Nc3cccc(C(F)(F)F)c3)cc2)cc1`, “inactive”.
For `CCc1ccc(-n2c(C)cc(C=NO)c2C)cc1` the value was 17.1%; for `COc1ccc(S(=O)(=O)N(CC(=O)NC2CC3CCC2C3)c2ccccc2)cc1OC` (configuration not stated), “inactive”.
On to `O=C1C2CCCCC2C(=O)N1c1n[nH]c(CCc2ccccc2)n1` (configuration not stated), for which the inhibition entry is “inactive”.
As for `CCc1cccc(C)c1NC(=O)CN(c1ccc(C)c(C)c1)S(=O)(=O)c1ccc(Cl)cc1`, the entry is “inactive”; as for `COc1ccc(NC(=S)N2CCN(Cc3cccc(F)c3)CC2)c(OC)c1`, “inactive”; as for `O=C(NCc1ccc2c(c1)OCO2)Nc1ccc([N+](=O)[O-])cc1`, “inactive”.
For `c1ccc2c(c1)nc(-c1cscn1)n2Cc1ccc(-c2nn[nH]n2)cc1` the value was “inactive”.
For `COc1ccc(S(=O)(=O)Nc2cccnc2)cc1C` the value was “inactive”; for `COc1cc(NC(=O)c2ccc(F)cc2)ccc1NC(=O)C(C)C`, “inactive”; for `O=C(c1cn(-c2ccccc2)nc1-c1cccnc1)n1nnc2ccccc21`, 2.67%.
As to `COc1ccc([N+](=O)[O-])cc1NC(=O)c1cc(-c2ccc(OC)c(OC)c2)nc2ccccc12`, the inhibition result was “inactive”.
For `CCCN1CCN(C(=O)c2ccncc2)CC1` the value was 1.8%; for `COc1ccc2c(c1)sc1nc(-c3cc4cccc(OC)c4oc3=O)cn12`, “inactive”.
For `Cc1ccc(OCCSC2=NN2c2cc(C)nc(N)n2)cc1` the value was “inactive”.
